Laboratory results from PubChem BioAssay (EPA / NIEHS).
Records with an inconclusive call do not appear. Active and inactive are the calls of the source. The calls were made as follows, unless noted: active = hit-call score of the fitted dose curve at least 0.9, where 1 is the maximum; inactive = score below 0.9.

Experiments:
[1] = CCTE_Shafer_MEA_acute_spike_number: CCTE's Neural Acute Assay for Total Number of Spikes, Shafer Lab (AID 2284008)
In short: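 Using an adaptive detector set to 8x rms noise, spikes were counted in 40-min windows before and after compound addition (0.03-40 uM) to rat cortical networks at 37 C; the well-level change from baseline was analysed relative to DMSO.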

[2] = CCTE_Shafer_MEA_acute_firing_rate_mean: CCTE's Neural Acute Assay for Mean Firing Rate, Shafer Lab (AID 2284009);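 also: analyzed for loss of signal so actives lower firing rate relative to DMSO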
In short: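 Read-out: well-mean spike rate (spikes/recording length/electrodes), % change from 40 min pre-dose baseline to 40 min with compound. Rat cortical cultures, DIV 13 or 15, 37 C; 0.03-40 uM; DMSO as negative control.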

[3] = CCTE_Harrill_HTTr_Viability_MCF7: CCTE's 6-hour Cell Viability Assessment for the High-Throughput Transcriptomics (HTTr) Platform, in MCF-7 cells cultured in DMEM + 10% fetal bovine serum, Harrill Lab (AID 2284010)
In short: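 Membrane integrity was scored by high-content imaging of propidium iodide dye exclusion after a 6 h exposure across an eight-point dilution series. Data were fitted bidirectionally relative to DMSO as negative control and baseline.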

[4] = CCTE_Harrill_HTTr_Apoptosis_MCF7: CCTE's 6-hour Apoptosis Assessment for the High-Throughput Transcriptomics (HTTr) Platform, in MCF-7 cells cultured in DMEM + 10% fetal bovine serum, Harrill Lab (AID 2284011)
In short: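 Apoptosis in MCF-7 cells grown in DMEM with 10% fetal bovine serum was scored after a six hour exposure by high content imaging of caspase-3/7 activation (CellEvent Caspase 3/7 Green), with DMSO serving as negative control and baseline.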

[5] = CCTE_Harrill_HTTr_CellCount_MCF7: CCTE's Cell Proliferation Assessment for the High-Throughput Transcriptomics (HTTr) Platform, Harrill Lab (AID 2284012; active = hit-call score of the fitted dose curve at least 0.9, where 1 is the maximum;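 also: cells exposed to compound for six hours; intended direction is loss of nuclei count meaning fewer cells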)
In short: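 MCF-7 cells were exposed for 6 h to an eight-point dilution series; Hoechst-labeled nuclei were counted by high content imaging. Curves were fitted bidirectionally against DMSO as negative control and baseline, with signal loss indicating reduced cell count.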

[6] = CCTE_Shafer_MEA_acute_burst_number: CCTE's Neural Acute Assay for Single-Electrode Bursts, Shafer Lab (AID 2284013)
In short: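 Rat cortical cultures, DIV 13/15; 40 min baseline, then 40 min with compound 0.03-40 uM, 37 C. Spikes: 300-5000 Hz band-pass, threshold 8x rms noise. Readout = % change in single-electrode bursts vs baseline, loss-of-signal fit.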

[7] = CCTE_Shafer_MEA_acute_burst_duration_mean: CCTE's Neural Acute Assay for Mean Burst Duration, Shafer Lab (AID 2284014);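 also: hits are decreases in mean burst duration relative to DMSO controls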
In short: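 Primary rat cortical neurons on 16-electrode MEA wells, treated on DIV 13 or 15 with compound (0.03-40 uM; ≥3 wells each). 40-min baseline and 40-min exposure recordings at 37 C; percent change in mean burst duration per well versus DMSO.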

[8] = CCTE_Shafer_MEA_acute_per_burst_spike_number_mean: CCTE's Neural Acute Assay for Average Number of Spikes Per Burst, Shafer Lab (AID 2284015);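 also: hits are decreases in mean spikes per burst versus baseline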
In short: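 Percent change in mean spikes per single-electrode burst is compared between a 40 min baseline and a 40 min recording with compound (0.03-40 uM). Cultures were rat cortical neurons on MEA plates at DIV 13 or 15, recorded at 37 C, with DMSO as the negative control.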

[9] = CCTE_Shafer_MEA_acute_interburst_interval_mean: CCTE's Neural Acute Assay for Mean Interburst Interval, Shafer Lab (AID 2284016);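 also: percent change of mean interburst interval versus each well's own pre-dose baseline; curves fitted for decrease in interburst interval relative to DMSO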
In short: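 Percent change in mean single-electrode interburst interval was calculated per well from 40 min recordings before and after compound (0.03-40 uM). Recordings were made at 37 C on rat cortical cultures at DIV 13 or 15, with spikes detected at 8x rms threshold.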

[10] = CCTE_Shafer_MEA_acute_burst_percentage_mean: CCTE's Neural Acute Assay for Percentage of Spikes in a Burst, Shafer Lab (AID 2284017)
In short: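 Well-level mean burst percentage from a 40-min recording after compound (0.03-40 uM) expressed as percent change from a 40-min baseline at 37C. Cultures: primary rat cortical neurons on MEA, dosed on DIV 13 or 15; fitted downward relative to DMSO.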

[11] = CCTE_Shafer_MEA_acute_burst_percentage_std: CCTE's Neural Acute Assay for Standard Deviation of Burst Percentage, Shafer Lab (AID 2284018);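 also: fitted in the negative direction so actives lower burst percentage SD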
In short: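 Primary rat cortical neurons on 16-electrode MEA wells were recorded 40 min at baseline (DIV 13 or 15), then 40 min after compound (0.03-40 uM), at 37 C. Well value is SD across electrodes of spikes-in-bursts/total spikes; endpoint is percent change, DMSO-referenced.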

[12] = CCTE_Shafer_MEA_acute_per_network_burst_spike_number_mean: CCTE's Neural Acute Assay for Average Number of Spikes in a Network Burst, Shafer Lab (AID 2284019)
In short: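 Primary rat cortical neurons on 16-electrode MEA wells, DIV 13 or 15, 37 C; 40-min baseline then 40-min recording with compound (0.03-40 uM). Spikes per network burst (total spikes/number of bursts) expressed as percent change from baseline, DMSO reference.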

[13] = CCTE_Shafer_MEA_acute_per_network_burst_spike_number_std: CCTE's Neural Acute Assay for Standard Deviation of Number of Spikes in a Network Burst, Shafer Lab (AID 2284020);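 also: fitted for decrease in spike-number SD versus DMSO so actives lower it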
In short: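 Primary rat cortical neurons on 48-well MEAs (16 electrodes/well) recorded at DIV 13 or 15: 40-min baseline, then 40 min with compound (0.03-40 uM), 37 C. Value is percent change in SD of spikes per network burst, relative to DMSO.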

[14] = CCTE_Shafer_MEA_acute_network_burst_percentage: CCTE's Neural Acute Assay for Percentage of Network Bursts, Shafer Lab (AID 2284022);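 also: curves fitted for loss so actives lower network burst percentage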
In short: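 On DIV 13 or 15, at least three wells of rat cortical neurons per compound are dosed at 0.03-40 uM. Spontaneous firing is detected at 8x rms noise for 40 min before and after dosing at 37 C. The percent change in network-burst spike share is reported.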

[15] = CCTE_Shafer_MEA_acute_cross_correlation_area: CCTE's Neural Acute Assay for Area of Cross Correlation, Shafer Lab (AID 2284024);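 also: area under pooled inter-electrode spike cross-correlation near zero lag as percent change from own baseline; curves fitted for loss of cross-correlation area so actives lower synchrony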
In short: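 Extracellular recordings from cultured rat cortical neurons measure network synchrony as cross-correlation area; each well's post-compound value (0.03-40 uM, 40 min) is compared with its own 40 min baseline to give percent change.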

[16] = CCTE_Shafer_MEA_acute_cross_correlation_HWHM: CCTE's Neural Acute Assay for Cross Correlation at Half Width at Half Maximum, Shafer Lab (AID 2284026);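 also: spontaneous network firing of rat primary cortical neurons on multiwell microelectrode arrays; percent change per well from pre-dose baseline in spike cross-correlogram half width; hits are a decrease in cross-correlogram half width relative to DMSO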
In short: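 Percent change in cross-correlogram half width at half maximum, narrower meaning more synchrony, was derived per well from paired 40-min recordings before and during exposure to 0.03-40 uM compound in rat cortical cultures at 37 C.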

[17] = molecular target: Estrogen receptor (Homo sapiens) (UniProt P03372); experiment: CCTE_Deisenroth_AIME_96WELL_LUC_Active: CCTE's 96-well Estrogen Receptor Transactivation Assay with AIME metabolic competence (ERTA luciferase; metabolism positive), Deisenroth Lab (AID 2284023; active = hit-call score of the fitted dose curve at least 0.9, where 1 is the maximum)
Chain of Estrogen receptor (Homo sapiens) (P03372 whole entry, looked up): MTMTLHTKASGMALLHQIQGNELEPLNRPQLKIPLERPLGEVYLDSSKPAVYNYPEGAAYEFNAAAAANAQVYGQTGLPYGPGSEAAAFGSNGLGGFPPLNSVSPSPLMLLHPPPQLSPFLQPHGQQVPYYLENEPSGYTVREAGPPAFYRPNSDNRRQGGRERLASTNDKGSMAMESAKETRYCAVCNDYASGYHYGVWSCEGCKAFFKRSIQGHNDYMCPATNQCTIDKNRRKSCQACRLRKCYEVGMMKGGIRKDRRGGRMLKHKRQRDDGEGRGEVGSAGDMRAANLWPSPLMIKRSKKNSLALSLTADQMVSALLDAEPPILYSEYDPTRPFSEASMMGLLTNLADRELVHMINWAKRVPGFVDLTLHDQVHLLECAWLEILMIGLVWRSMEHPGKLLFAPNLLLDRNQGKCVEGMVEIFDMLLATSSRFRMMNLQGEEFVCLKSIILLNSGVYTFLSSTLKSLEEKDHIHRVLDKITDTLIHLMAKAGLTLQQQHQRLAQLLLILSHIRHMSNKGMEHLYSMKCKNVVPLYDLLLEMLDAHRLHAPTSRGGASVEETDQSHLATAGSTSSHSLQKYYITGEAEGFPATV
In short: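 Chemicals pre-incubated 2 h with alginate-immobilized phenobarbital/beta-naphthoflavone-induced male Sprague Dawley rat liver S9, then medium transferred to VM7Luc4E2 cells for 24 h luciferase read-out. 10-point series 0.002 - 200 uM; fitted relative to 17beta-estradiol.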

[18] = molecular target: Estrogen receptor (Homo sapiens) (UniProt P03372); experiment: CCTE_Deisenroth_AIME_96WELL_LUC_Inactive: CCTE's 96-well Estrogen Receptor Transactivation Assay without AIME metabolic competence (ERTA luciferase; metabolism negative), Deisenroth Lab (AID 2284025; active = hit-call score of the fitted dose curve at least 0.9, where 1 is the maximum)
In short: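 VM7Luc4E2 breast cells, luciferase read 24 h after dosing with medium pre-incubated 2 h on alginate-water lids (metabolism negative). 10-point series 0.002–200 uM, single technical replicate, n≥4; fit relative to 17beta-estradiol.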

ClC1(Cl)C2(Cl)C3(Cl)C4(Cl)C(Cl)(Cl)C5(Cl)C3(Cl)C1(Cl)C5(Cl)C24Cl (stereo not drawn)
outcome [1]: inactive
outcome [2]: inactive
outcome [3]: inactive
outcome [4]: inactive
outcome [5]: inactive
outcome [6]: inactive
outcome [7]: inactive
outcome [8]: inactive
outcome [9]: inactive
outcome [10]: inactive
outcome [11]: inactive
outcome [12]: inactive
outcome [13]: inactive
outcome [14]: inactive
outcome [15]: inactive
outcome [16]: inactive

Cc1ccc2ccccc2c1C
outcome [3]: inactive
outcome [4]: inactive

COC[C@H](C)N(C(=O)CCl)c1c(C)csc1C
outcome [3]: inactive
outcome [4]: inactive

COc1ccccc1OC
outcome [3]: inactive
outcome [4]: inactive

CNC(=O)O/N=C/C(C)(C)S(C)=O (stereo not drawn)
outcome [3]: inactive
outcome [4]: inactive

Fc1ccc(C2(Cn3cncn3)OC2c2ccccc2Cl)cc1 (stereo not drawn)
outcome [3]: inactive
outcome [4]: inactive

CC(C)(c1ccc(OCC2CO2)cc1)c1ccc(OCC2CO2)cc1 (stereo not drawn)
outcome [3]: inactive
outcome [4]: inactive

Cc1ccccc1N
outcome [3]: inactive
outcome [4]: inactive

O=C1CCCN1
outcome [3]: inactive
outcome [4]: inactive

NC(=O)CF
outcome [3]: inactive
outcome [4]: inactive
outcome [5]: inactive

CCC(=O)c1ccccc1
outcome [3]: inactive
outcome [4]: inactive

Cc1ccccc1C(=O)Nc1cccc(OC(C)C)c1
outcome [3]: inactive
outcome [4]: inactive
outcome [5]: inactive

CCc1ccccc1C
outcome [3]: inactive
outcome [4]: inactive
outcome [5]: inactive

CN(C)N=O
outcome [3]: inactive
outcome [4]: inactive
outcome [5]: inactive

COP(=S)(OC)Oc1cc(Cl)c(Cl)cc1Cl
outcome [3]: inactive
outcome [4]: inactive
outcome [5]: inactive

C1CCC(NC2CCCCC2)CC1
outcome [3]: inactive
outcome [4]: inactive

BrCCBr
outcome [3]: inactive
outcome [4]: inactive

CC12CC1(C)C(=O)N(c1cc(Cl)cc(Cl)c1)C2=O (stereo not drawn)
outcome [3]: inactive
outcome [4]: inactive
outcome [5]: inactive

CCOC(=O)Nc1cccc(OC(=O)Nc2ccccc2)c1
outcome [3]: inactive
outcome [4]: inactive
outcome [5]: inactive

Cn1sc(Cl)cc1=O
outcome [3]: inactive
outcome [4]: inactive

CCC[CH2][Sn]([CH2]CCC)([CH2]CCC)[O]C(=O)c1ccccc1
AC50 [3]: 15.6 µM (active)
AC50 [4]: 11.5 µM (active)
AC50 [5]: 17.9 µM (active)

COP(=O)(OC)OC
outcome [3]: inactive
outcome [4]: inactive
outcome [5]: inactive

COP(=O)(OC)O/C(=C\Cl)c1cc(Cl)c(Cl)cc1Cl
outcome [3]: inactive
outcome [4]: inactive

CNC
outcome [3]: inactive
outcome [4]: inactive

COC(=O)c1sccc1S(=O)(=O)NC(=O)Nc1nc(C)nc(OC)n1
outcome [3]: inactive
outcome [4]: inactive

C[C@@H]1C[C@@H]([C@H](O)CC2CC(=O)NC(=O)C2)C(=O)[C@@H](C)C1
outcome [3]: inactive
outcome [4]: inactive
outcome [5]: inactive

Clc1ccc(C2(Cn3cncn3)CC(Br)CO2)c(Cl)c1 (stereo not drawn)
outcome [3]: inactive
outcome [4]: inactive
outcome [5]: inactive

CCSC(C)CC1CC(=O)C(C(CC)=NOC/C=C/Cl)=C(O)C1 (stereo not drawn)
outcome [3]: inactive
outcome [4]: inactive

CN(CCCC(=O)c1cccnc1)N=O
outcome [3]: inactive
outcome [4]: inactive

CCC1(c2ccc(N)cc2)CCC(=O)NC1=O (stereo not drawn)
outcome [3]: inactive
outcome [4]: inactive
outcome [5]: inactive

CCCCCCCCCl
outcome [3]: inactive
outcome [4]: inactive
outcome [5]: inactive

COP(=S)(OC)Oc1ccc(Sc2ccc(OP(=S)(OC)OC)cc2)cc1
outcome [3]: inactive
outcome [4]: inactive

O=CC=O
outcome [3]: inactive
outcome [4]: inactive
outcome [5]: inactive

ClCCBr
outcome [3]: inactive
outcome [4]: inactive

CC1CCCCC1NC(=O)Nc1ccccc1 (stereo not drawn)
outcome [3]: inactive
outcome [4]: inactive
outcome [5]: inactive

COP(=S)(OC)Oc1cc(Cl)c(Br)cc1Cl
outcome [3]: inactive
outcome [4]: inactive

CN(C)P(=O)(N(C)C)N(C)C
outcome [3]: inactive
outcome [4]: inactive

CC(C)CCCCCCOC(=O)c1ccccc1C(=O)OCCCCCCC(C)C
outcome [3]: inactive
outcome [4]: inactive
outcome [5]: inactive

C[C@@H](Oc1ccc(Cl)cc1Cl)C(=O)O
outcome [3]: inactive
outcome [4]: inactive
outcome [5]: inactive

O=C(OC1CCCCC1)c1ccccc1C(=O)OC1CCCCC1
AC50 [17]: 20.5 µM (active)
AC50 [18]: 10.1 µM (active)

C=CC#N
outcome [17]: inactive
outcome [18]: inactive
